# Laboratory results: PubChem BioAssay AID1259343 (VanderVen Lab, College of Veterinary Medicine, Cornell …, 2017)
# In all, about 6,200 compounds went through this assay and about 2,900 (47%) were called active. The set was probably picked from earlier hits. Some of the results follow. A number with no mark means an inactive call. Cut-off read from the data, not from the text of the source: active = inhibition above about 50%; inactive = the rest.
# Test: Mycobacterium tuberculosis growth inhibition, primary screen (AID 1259343)
# Conditions: inhibition: at 10 µM, stronger effect = higher value; outcome: 10 uM
row,Compound,inhibition
1,COc1ccc(CC(=O)N(CC(=O)N2CCc3sccc3C2c2ccc(Cl)cc2Cl)Cc2ccc(F)cc2)cc1 (configuration not stated),3.26%
2,N#CC(=Cc1cccc2ccccc12)c1nc(C2CC2)cs1,96.1% (active)
3,O=C(CCC1CCN(C(=O)CCc2ccccc2)CC1)Nc1ccc2c(c1)OCCO2,0.33%
4,COc1ccc(CCNC(=O)c2cnc(C)cn2)cc1OC,41.9%
5,CC(C)c1nc2c(c(=O)c3ccccc3n2C)c(=O)n1-c1ccccc1,-10.5%
6,CC(C)c1cc(=O)[nH]c(-n2nc(-c3cccs3)cc2NC(=O)c2cc3ccccc3o2)n1,100% (active)
7,c1ccc(-c2nnc(SCc3nnc(-c4ccco4)o3)o2)cc1,69.9% (active)
8,O=C1N=C2OC=C(C(=O)Nc3ccc(-n4cccc4)cc3)N2CCN1,89.4% (active)
9,Cc1ccc2cccc(OCCCOc3ccc(C)c(C)c3)c2n1,-21.9%
10,CCc1c(C)nc(-n2nc(C)cc2NC(=O)Cc2ccc(OC)cc2)[nH]c1=O,99.1% (active)
11,C=Cc1ccc(Cn2c(C)c(C(=O)Nc3ccc(OC)cc3)sc2=O)cc1,2.61%
12,CCCc1cc(=O)[nH]c(-n2nc(C)cc2NC(=O)c2cccc3ccccc23)n1,102% (active)
13,O=C(CSc1nnc(SCC(=O)NC2CCCC2)s1)NC1CCCC1,-2.28%
14,OCCC#Cc1ccc(CN2CCCC(CO)(Cc3ccccc3)C2)cc1 (configuration not stated),69.2% (active)
15,S=c1[nH]nc(-c2cccc(Br)c2)o1,62.1% (active)
16,O=C(Nc1ccc(Oc2ccccc2F)cc1)C1CCN(C(=O)c2ccncc2)CC1,90.8% (active)
17,Cc1ccc(-n2cc(CNCCc3ncc(C)[nH]3)c(-c3ccc(F)cc3)n2)cc1,93% (active)
18,Clc1ccc(Cl)c(SCCc2ccccn2)c1,73.3% (active)
19,CN(C1CCCCC1)S(=O)(=O)NCC1Cc2ccccc2O1 (configuration not stated),-12.8%
20,CCc1ccc(CNC(=O)c2ccc(Cl)s2)s1,45%
21,COC(=O)C(C)Sc1ncnc2c1nnn2-c1ccc(F)cc1 (configuration not stated),76.7% (active)
22,Cc1ccc(Sc2ccc(NC(=O)Cn3cnnn3)cc2)cc1C,4.65%

row,Compound,inhibition
1,Cn1ccnc1-c1nccn1Cc1ccc(CN2CCCC2)cc1,-4.25%
2,CSCCCNC(=O)c1ccc(-c2ccc(F)cc2)s1,2.44%
3,OCC1(Cc2ccccc2Cl)CCN(CC#Cc2ccccc2)CC1,83.9% (active)
4,O=C1CCC2(CCCO2)CCN1Cc1ccc(C(F)(F)F)nc1 (configuration not stated),-2.37%
5,COc1ccc(CC(=O)N2CCC(c3nc(-c4ccc(C(F)(F)F)cc4)no3)CC2)cc1,76.9% (active)
6,O=C(O[C@@H]1Cc2c(O)cc(O)cc2O[C@@H]1c1ccc(O)c(O)c1)c1cc(O)c(O)c(O)c1,78.4% (active)
7,Clc1ccc(CSc2nnc3nc[nH]n23)c(Cl)c1,90.4% (active)
8,CC(On1nnc2ccc(Cl)cc21)C(=O)NC(=O)NC1CCCCC1 (configuration not stated),27.5%
9,CC(C)CSc1nnc(SCC(=O)Nc2ccc(C#N)cc2)s1,-25.3%
10,O=[N+]([O-])c1ccc(Sc2nnc(-c3ccco3)o2)c([N+](=O)[O-])c1,57.5% (active)
11,Cc1noc(-c2ccc(N3CC[C@@H](c4ccc5c(c4)OCO5)[C@H](O)C3)nc2)n1,12.9%
12,CSc1ccccc1OCc1cc(C(=O)N(C)Cc2ccc(F)cc2)no1,15.7%
13,CC(C)Cc1nnc(NC(=O)c2cccc(C#N)c2)s1,20.8%
14,CCOC(=O)C(=O)N1CCC(CCc2ccccc2)CC1,90.7% (active)
15,Cc1cccc(CN(C)C)c1OC(=O)N(C)C,3.93%
16,Nc1ncc(Cc2ccc(Cl)cc2F)s1,35.3%
17,Brc1ccc(NCc2cccs2)cc1,6.27%
18,Cc1cc(C)cc(C(=O)Nc2cc(C)nn2-c2nc(C)cc(=O)[nH]2)c1,100% (active)
19,CCN=c1scc(-c2ccc(C)cc2)n1N=C(C)c1ccc(C)o1,42.6%
20,Fc1ccc(N=c2scc(-c3ccc(OC(F)F)cc3)n2C2CC2)cc1,53.9% (active)
21,Cc1ccccc1C1CCCN(Cc2nc(CC3CC3)no2)C1 (configuration not stated),17%
22,COCCNc1ncnc2c1c(-c1ccccc1)cn2-c1ccc(C)cc1,100% (active)

row,Compound,inhibition
1,Cc1cc(C)n(C(C)CNS(=O)(=O)c2ccc(C)c(C)c2)n1 (configuration not stated),-27.8%
2,COc1ccc(-c2nc(-c3ccccc3F)cs2)cc1OC,12.5%
3,COc1cc(-c2c(NC(=O)CC(C)C)oc3c(C)cccc3c2=O)cc(OC)c1OC,-22.3%
4,CC(CCC(=O)O)[C@H]1CCC2C3CC[C@@H]4C[C@H](O)CC[C@]4(C)C3C=C[C@@]21C (some centres not stated),34.3%
5,COc1ccc2c(c1)CCc1c(-c3ccc(C(=O)NCCCSC)cc3)n[nH]c1-2,95.5% (active)
6,Cc1nn(CC(O)Cn2c(C)c(C)c3cccc(Cl)c32)c(C)c1Br (configuration not stated),25.1%
7,O=S(=O)(Nc1nc2ccccc2s1)c1cccs1,-38.3%
8,Cc1cccc(C)c1OC1CCN(c2cncc(C(N)=O)n2)CC1,95.8% (active)
9,Cc1cc(C(=O)Nc2ccc(C(C)C)cc2)c(C)o1,61.2% (active)
10,CC(C)C(C)CNC(=O)N1CCN(c2ccc(Cl)cn2)CC1 (configuration not stated),63.1% (active)
11,Cc1cc(C)c(S(=O)(=O)NC(C)c2ccccc2)c(C)c1 (configuration not stated),9.74%
12,CCS(=O)(=O)N1CCC(C(=O)Nc2nc(-c3ccc(Br)cc3)cs2)CC1,33.8%
13,CC(C(=O)O)c1ccc2c(c1)[nH]c1ccc(Cl)cc12 (configuration not stated),86% (active)
14,COCCCn1c(-c2ccc(C)cc2)nc2oc3ccccc3c(=O)c2c1=O,9.29%
15,Nc1ccc(C(=O)Oc2ccccc2)c(O)c1,98.9% (active)
16,CC(C)COc1ccc(NC(=O)c2nn(C)c(=O)c3ccccc23)cc1Cl,24.1%
17,Cc1cc(=O)[nH]c(-n2nc(C)cc2NC(=O)C(C)C)n1,100% (active)
18,Cc1ccc(-c2nnc(SCC(=O)c3ccc4c(c3)OCO4)n2C)cc1,89.8% (active)
19,Fc1ccc(NN=Cc2c[nH]c3ccccc23)c(F)c1,90.6% (active)
20,S=C(Nc1ccccc1)Nc1nncs1,15.5%
21,O=C(NCCNc1cccc(C(F)(F)F)n1)c1ccc(O)cc1,73.2% (active)
22,CN(Cc1ccc(Br)cc1)CC(O)COc1cccc(Br)c1 (configuration not stated),46.8%

row,Compound,inhibition
1,COCC(=O)Nc1nc2ccccc2n1C1CCCCC1,14.7%
2,O=C(N/N=C1/CCSc2c(F)cccc21)c1ccccc1,38%
3,CC(Cl)C(=O)N1CCC(Cc2ccc(C(F)(F)F)cc2)CC1 (configuration not stated),90.3% (active)
4,COc1ccc(F)c(-c2cc(C(=O)NC3CC3)ccn2)c1,82.8% (active)
5,O=C(Cc1ccsc1)N1CCN(Cc2cccc(-c3noc(-c4ccccc4)n3)c2)CC1,25.5%
6,C(=C\c1cccc(N2CCNCC2)c1)/c1ccccc1,90.8% (active)
7,CSc1ccc(NC(=O)c2cn[nH]n2)cc1Cl,95.5% (active)
8,Cc1nnc(Sc2cc(=O)oc3ccccc23)s1,99.2% (active)
9,CCc1c(C)nc(-n2nc(C)cc2NC(=O)c2ccco2)[nH]c1=O,100% (active)
10,CCc1cc(=O)[nH]c(-n2nc(C)cc2NC(=O)C2CC2)n1,101% (active)
11,Cc1ccc2[nH]cc(-c3cccc(OCC(N)=O)c3)c2c1,72.6% (active)
12,O=C(Nc1nnc(SCCc2ccccc2)s1)C1CCCCC1,3.18%
13,CC1CCC(C(C)C)c2[nH]nc(-c3ccccc3O)c21 (configuration not stated),4.33%
14,CC1Cc2cc(-c3cc(CC(=O)NCCC4=CCCCC4)no3)ccc2O1 (configuration not stated),73.2% (active)
15,Fc1ccc(CN2CCC(Cc3ccc(-c4ccccc4)cc3)CC2)cc1C(F)(F)F,59% (active)
16,Fc1ccc(Nc2nnc(-c3ccc(Br)s3)o2)c(F)c1,87.9% (active)
17,O=C(CSc1nc2ccccc2s1)NCCN1C(=O)SC(=Cc2ccc3c(c2)OCO3)C1=O,4.39%
18,C=CCN=c1scc(-c2ccccc2F)n1N=Cc1ccc2c(c1)OCCO2,9.72%
19,NS(=O)(=O)N1CCC(C(=O)Nc2ccc(-c3ccccc3)cc2F)CC1,-3.6%
20,O=C(C1=C(O)C(=O)N(c2ncccn2)C1c1ccc(Cl)c(Cl)c1)c1ccco1 (configuration not stated),-2.77%
21,O=C(O)CC[N+](=O)[O-],98.6% (active)
22,Cc1cc(=O)[nH]c2sc(C(=O)Nc3ccc(Br)cc3)c(N)c12,79.5% (active)

row,Compound,inhibition
1,Cc1ccc(NC(=O)N(C)Cc2cccc(F)c2)c(Cl)c1,9.23%
2,Cc1ccc2nc(-c3ccncc3)cc(-c3ccccc3)c2c1,53.7% (active)
3,Cc1ccc(CSc2nc(CC(=O)NCCC(C)C)cs2)cc1,5.27%
4,COc1cc(OC)nc(Nc2nc(C(N)Cc3ccc(Cl)cc3)cs2)n1 (configuration not stated),93.6% (active)
5,Cc1ccc(CN(C)c2ccc(C(=O)O)cc2)cc1,51.7% (active)
6,CCCC1C=CCN1C(=O)c1cc(COc2ccc3c(c2)OCO3)[nH]n1 (configuration not stated),31.8%
7,CSc1ccc(Cn2c(C)c(C(=O)NCc3cccc([N+](=O)[O-])c3)sc2=O)cc1,24.4%
8,N#Cc1c(F)cccc1NCc1csc(C2CC2)n1,57.3% (active)
9,Cc1cc(=O)[nH]c(-n2nc(C3CC3)cc2NC(=O)COc2ccc(Cl)cc2Cl)n1,100% (active)
10,CS(=O)(=O)NCc1cccc(-c2ccc(C#N)s2)c1,2.92%
11,CN=c1scc(-c2ccc(F)cc2)n1N=Cc1cccc(C(F)(F)F)c1,-44.1%
12,Cc1ccc(NCc2nsc(N(C)C)n2)c(F)c1,51% (active)
13,c1cc(NC2CCCCCC2)c2cccnc2c1,9.23%
14,Cc1cc(CSc2nnc(-c3ccc(C(C)(C)C)cc3)o2)no1,85.8% (active)
15,Clc1ccc(Cl)c(SCCSc2ncn[nH]2)c1,23.3%
16,CC(C)C(=O)Nc1sc2c(c1-c1nc3ccccc3s1)CCN(C(C)C)C2,95.2% (active)
17,N#Cc1ccc(S(=O)(=O)N2CCC(Cc3ccc(C(F)(F)F)cc3)CC2)cc1,71.7% (active)
18,COc1cccc(-n2nnc3c(SCc4cccnc4)ncnc32)c1,74.8% (active)
19,CCOC(=O)c1c(NC(=O)CCl)sc(C(=O)OC)c1CC(=O)OC,-17.1%
